Source: PubChem BioAssay (NCI)
The panel holds about 83,000 compounds, 20% with a hit somewhere; the sample as a whole holds those more often.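 Single-dose data. Exposure time 48 hours. Values below 10 considered active.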 The source made the active and inactive calls.

Columns and labels:
Test in all cases: NCI-60 one-dose screen, 48 h (100 = growth as untreated, 0 = no growth, -100 = all killed)
Conditions in all cases: 10 µM
DU-145 prostate = system: DU-145 prostate
K-562 leukemia = system: K-562 leukemia
MDA-MB-231 breast = system: MDA-MB-231 breast
RXF 393 renal = system: RXF 393 renal
SF-268 CNS = system: SF-268 CNS
SF-295 CNS = system: SF-295 CNS
SF-539 CNS = system: SF-539 CNS
UACC-257 melanoma = system: UACC-257 melanoma
M14 melanoma = system: M14 melanoma
HCT-15 colon = system: HCT-15 colon
HT29 colon = system: HT29 colon
SNB-75 CNS = system: SNB-75 CNS
SNB-19 CNS = system: SNB-19 CNS
U251 CNS = system: U251 CNS
SK-MEL-5 melanoma = system: SK-MEL-5 melanoma
UACC-62 melanoma = system: UACC-62 melanoma
LOX IMVI melanoma = system: LOX IMVI melanoma
SK-MEL-28 melanoma = system: SK-MEL-28 melanoma
PC-3 prostate = system: PC-3 prostate

Measured: growth

CC1=NN(C(=O)c2nn(-c3ccc(Cl)cc3)cc2O)C(=O)C1
inactive: DU-145 prostate 52.4% | K-562 leukemia 15.3% | MDA-MB-231 breast 63.2% | RXF 393 renal 56.9% | SF-268 CNS 38.4% | SF-295 CNS 67% | SF-539 CNS 51.9% | UACC-257 melanoma 74.5% | M14 melanoma 50.9% | HCT-15 colon 34.5% | HT29 colon 41.8% | SNB-75 CNS 28.7% | SNB-19 CNS 59.6% | U251 CNS 47.9% | SK-MEL-5 melanoma 64.9% | UACC-62 melanoma 41.5% | LOX IMVI melanoma 40.5% | SK-MEL-28 melanoma 72.1%

CCCCCCCCCCCC[n+]1c(C)cc(N)c2ccccc21
active: K-562 leukemia -39.5% | MDA-MB-231 breast -3.36% | RXF 393 renal -27.7% | SF-295 CNS -1.01% | UACC-257 melanoma -17.8% | M14 melanoma -33.5% | HT29 colon -8.54% | SNB-75 CNS 3.98% | SNB-19 CNS 9.29% | U251 CNS 8.56% | PC-3 prostate -6.19% | SK-MEL-5 melanoma -96.7% | LOX IMVI melanoma -74.4%
inactive: DU-145 prostate 24.2% | SF-268 CNS 19.6% | SF-539 CNS 16.5% | HCT-15 colon 34.7% | SK-MEL-28 melanoma 29.5%

COc1ccc(C2CC(c3cc(OC)c(OC)c(OC)c3)=NN2)cc1 (stereo not given)
inactive: DU-145 prostate 91.5% | K-562 leukemia 11.2% | MDA-MB-231 breast 86.8% | RXF 393 renal 92.5% | SF-268 CNS 74.2% | SF-295 CNS 48.1% | SF-539 CNS 78.7% | UACC-257 melanoma 120% | M14 melanoma 92.6% | HCT-15 colon 36.2% | HT29 colon 29.9% | SNB-75 CNS 68.5% | SNB-19 CNS 68.3% | U251 CNS 26.2% | SK-MEL-5 melanoma 81.4% | UACC-62 melanoma 67% | LOX IMVI melanoma 43.9% | SK-MEL-28 melanoma 113%

CCn1cc(C(=O)O)c(=O)c2cc(F)c(N3CCNCC3)cc21
inactive: DU-145 prostate 106% | K-562 leukemia 96.6% | MDA-MB-231 breast 100% | RXF 393 renal 118% | SF-268 CNS 103% | SF-295 CNS 93% | UACC-257 melanoma 106% | M14 melanoma 117% | HCT-15 colon 102% | HT29 colon 109% | SNB-75 CNS 98.2% | SNB-19 CNS 101% | U251 CNS 101% | PC-3 prostate 102% | SK-MEL-5 melanoma 99.3% | LOX IMVI melanoma 98.7% | SK-MEL-28 melanoma 115%

COc1ccc(-c2nn(-c3cccc(Cl)c3)cc2-c2c(C#N)c(=O)n3[nH]c(-c4ccccc4)nc3c2C#N)cc1
inactive: DU-145 prostate 102% | K-562 leukemia 78.3% | MDA-MB-231 breast 87.1% | RXF 393 renal 95.9% | SF-268 CNS 101% | SF-295 CNS 58.8% | SF-539 CNS 100% | UACC-257 melanoma 110% | M14 melanoma 109% | HCT-15 colon 93.4% | HT29 colon 96.9% | SNB-75 CNS 80.3% | SNB-19 CNS 90.9% | PC-3 prostate 101% | SK-MEL-5 melanoma 96.4% | UACC-62 melanoma 99.3% | LOX IMVI melanoma 87.6% | SK-MEL-28 melanoma 115%

O=C1CC(=O)N(C(=O)c2nn(-c3ccc(Cl)cc3)cc2O)N1
active: K-562 leukemia 5.55% | SF-295 CNS -7.1%
inactive: DU-145 prostate 46.9% | MDA-MB-231 breast 62.3% | RXF 393 renal 53.3% | SF-268 CNS 43.3% | SF-539 CNS 39.7% | UACC-257 melanoma 66.1% | M14 melanoma 47.5% | HCT-15 colon 36.9% | HT29 colon 27.9% | SNB-75 CNS 40.9% | SNB-19 CNS 48% | U251 CNS 39.5% | SK-MEL-5 melanoma 47% | UACC-62 melanoma 36.1% | LOX IMVI melanoma 36.8% | SK-MEL-28 melanoma 136%

Cc1c2c(nn1C(=O)c1nn(-c3ccc(Cl)cc3)cc1O)-c1ccccc1CC2
active: K-562 leukemia -11.5% | SF-295 CNS -15.1% | SF-539 CNS 9.85% | UACC-257 melanoma -1.88% | UACC-62 melanoma -6.22%
inactive: DU-145 prostate 24.1% | MDA-MB-231 breast 38.1% | RXF 393 renal 31.8% | SF-268 CNS 33.9% | M14 melanoma 27.2% | HCT-15 colon 25.1% | HT29 colon 30% | SNB-75 CNS 46.7% | SNB-19 CNS 34.3% | U251 CNS 22.3% | SK-MEL-5 melanoma 24.3% | LOX IMVI melanoma 17.5% | SK-MEL-28 melanoma 54.7%

COc1ccc(/C=c2\sc3n(c2=O)C(c2cc(OC)c(OC)c(OC)c2)C=C(c2ccc(OC)c(OC)c2)N=3)cc1OC (stereo not given)
inactive: DU-145 prostate 112% | K-562 leukemia 89.9% | MDA-MB-231 breast 85.5% | RXF 393 renal 105% | SF-268 CNS 91.1% | SF-295 CNS 115% | UACC-257 melanoma 88.9% | M14 melanoma 100% | HCT-15 colon 90.3% | SNB-75 CNS 76.2% | SNB-19 CNS 89.9% | U251 CNS 98.9% | PC-3 prostate 86.6% | SK-MEL-5 melanoma 83.4% | UACC-62 melanoma 85.6% | LOX IMVI melanoma 93.8% | SK-MEL-28 melanoma 104%

Cc1ccc(C(SCC(N)C(=O)O)(c2ccc(C)cc2)c2ccc(C)cc2)cc1 (stereo not given)
active: DU-145 prostate -39% | K-562 leukemia 0.419% | MDA-MB-231 breast 1.37% | SF-295 CNS -13.8% | SF-539 CNS -29.7% | UACC-257 melanoma -18.5% | M14 melanoma -74.5% | SNB-75 CNS -6.9%
inactive: SF-268 CNS 17.6% | HCT-15 colon 30.1% | HT29 colon 14.1% | SNB-19 CNS 30.4% | U251 CNS 25.4% | PC-3 prostate 11.2% | SK-MEL-5 melanoma 16.5% | UACC-62 melanoma 30.7% | LOX IMVI melanoma 40.6% | SK-MEL-28 melanoma 56.6%

COc1ccc(N(C)c2ncnc3occ(C)c23)cc1
active: DU-145 prostate -40.2% | K-562 leukemia 1.42% | MDA-MB-231 breast -3.09% | SF-295 CNS -8.16% | SF-539 CNS -20.4% | M14 melanoma 0.316% | HT29 colon 7.69% | SK-MEL-5 melanoma -44.5%
inactive: RXF 393 renal 14.4% | SF-268 CNS 18% | UACC-257 melanoma 66.8% | HCT-15 colon 11.1% | SNB-75 CNS 44.8% | SNB-19 CNS 27.2% | U251 CNS 13.9% | UACC-62 melanoma 22.9% | LOX IMVI melanoma 17.7% | SK-MEL-28 melanoma 134%

IC(I)I
inactive: DU-145 prostate 107% | K-562 leukemia 120% | MDA-MB-231 breast 88.6% | RXF 393 renal 125% | SF-268 CNS 96.4% | SF-295 CNS 114% | SF-539 CNS 118% | UACC-257 melanoma 109% | M14 melanoma 99% | HCT-15 colon 101% | HT29 colon 115% | SNB-75 CNS 90.8% | SNB-19 CNS 106% | U251 CNS 102% | PC-3 prostate 109% | SK-MEL-5 melanoma 104% | SK-MEL-28 melanoma 109%

CSc1nc(S(C)(=O)=O)nc2[nH]c(=O)[nH]c12
inactive: DU-145 prostate 116% | K-562 leukemia 108% | MDA-MB-231 breast 89.7% | RXF 393 renal 110% | SF-268 CNS 101% | SF-539 CNS 99.1% | UACC-257 melanoma 105% | M14 melanoma 96.7% | HCT-15 colon 94.9% | HT29 colon 99.5% | SNB-75 CNS 97% | SNB-19 CNS 99.8% | U251 CNS 105% | PC-3 prostate 106% | SK-MEL-5 melanoma 103% | UACC-62 melanoma 98.9% | LOX IMVI melanoma 108% | SK-MEL-28 melanoma 126%

CC[N+](CC)=c1ccc2nc3c(cc(NCc4ccccc4)c4ccccc43)oc-2c1
active: DU-145 prostate -95.8% | K-562 leukemia -26.1% | MDA-MB-231 breast -69.6% | RXF 393 renal -91.4% | SF-268 CNS -15.9% | SF-295 CNS -98.9% | SF-539 CNS -87% | UACC-257 melanoma -98.4% | M14 melanoma -74.4% | HCT-15 colon -45.8% | HT29 colon -62.9% | SNB-19 CNS -79.7% | U251 CNS -95% | PC-3 prostate -19% | SK-MEL-5 melanoma -97.4% | UACC-62 melanoma -73% | LOX IMVI melanoma -64.2%

COc1nc2c(c(=O)n1C)CN(c1ccccc1)C(=O)C(C)N2 (stereo not given)
inactive: DU-145 prostate 114% | K-562 leukemia 101% | MDA-MB-231 breast 98.3% | RXF 393 renal 95.2% | SF-268 CNS 97.1% | SF-295 CNS 105% | SF-539 CNS 96.1% | UACC-257 melanoma 93.5% | M14 melanoma 95.3% | HCT-15 colon 101% | HT29 colon 99.9% | SNB-75 CNS 77.4% | SNB-19 CNS 96.7% | U251 CNS 99% | SK-MEL-5 melanoma 104% | UACC-62 melanoma 91.7% | LOX IMVI melanoma 91.6% | SK-MEL-28 melanoma 113%

CC(C)(C)c1nn(-c2ccccc2)c2c1CC1(CN2Cc2ccc(Cl)cc2)C(=O)c2ccccc2C1=O
inactive: DU-145 prostate 95.8% | K-562 leukemia 81.3% | MDA-MB-231 breast 83.2% | RXF 393 renal 95.3% | SF-268 CNS 89% | UACC-257 melanoma 76.1% | M14 melanoma 87.1% | HCT-15 colon 88.2% | HT29 colon 65.1% | SNB-75 CNS 120% | SNB-19 CNS 84.5% | U251 CNS 85.7% | PC-3 prostate 44.2% | SK-MEL-5 melanoma 78.5% | UACC-62 melanoma 73.6% | LOX IMVI melanoma 81.8% | SK-MEL-28 melanoma 102%

COc1ccc(C(=O)c2cc3c(OC)c(OC)c(OC)cc3[nH]2)cc1
inactive: DU-145 prostate 81.8% | MDA-MB-231 breast 56.3% | RXF 393 renal 72% | SF-268 CNS 63.5% | SF-295 CNS 143% | SF-539 CNS 66.1% | UACC-257 melanoma 87.8% | M14 melanoma 30.2% | HCT-15 colon 36.1% | HT29 colon 14.2% | SNB-75 CNS 51.9% | SNB-19 CNS 71.9% | U251 CNS 59.8% | SK-MEL-5 melanoma 36.9% | UACC-62 melanoma 36.7% | LOX IMVI melanoma 56.3% | SK-MEL-28 melanoma 65.2%
active: K-562 leukemia 7.74%

OC(CCN1CCCC1)(c1ccccc1)C1CCCCC1 (stereo not given)
inactive: DU-145 prostate 108% | K-562 leukemia 117% | MDA-MB-231 breast 104% | RXF 393 renal 103% | SF-268 CNS 95.9% | SF-295 CNS 100% | UACC-257 melanoma 109% | M14 melanoma 99.6% | HCT-15 colon 92.4% | HT29 colon 101% | SNB-75 CNS 84% | SNB-19 CNS 107% | U251 CNS 105% | PC-3 prostate 98.6% | SK-MEL-5 melanoma 89.8% | LOX IMVI melanoma 99.9% | SK-MEL-28 melanoma 105%
